Bioassay records (PubChem)
A selection: hits, their analogues and other compounds. The true share with any hit is near 6.8%.
T cruzi growth-1 = blocks T. cruzi growth in NIH3T3 culture; 5.9% of 77,000 active; T. cruzi beta-gal in NIH3T3, GalScreen luminescence, 90 h; inhibition, % at 8.34 µM;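 active = mean inhibition above about 93%, with at least 55% of replicates each passing it, limit read from the data, passing the limit was not always enough; inconclusive = only one of those two conditions holds; inactive = neither condition holds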
C diff HTS = blocks growth of Clostridium difficile; Clostridium difficile clinical isolate growth, OD600, 24 h; stronger effect = lower value; 0.25% of 86,000 active; growth activity, negative = inhibition, % at 16 µg/mL (by protocol);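 active = mean growth activity at or below -80% and every replicate also at or below -80%; inconclusive = mean at or below -80% but some replicate above -80%; inactive = mean growth activity above -80%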;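 also: 0% = DMSO wells and -100% = levofloxacin 16 µg/mL wells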
Pf Dd2 inh = inhibitors of Plasmodium falciparum Dd2 growth; P. falciparum Dd2 growth, SYBR Green, 72 h; stronger effect = lower value; activity change, % at 10 µM; 2.3% of 94,000 active; AID 1159554; in the data active = activity change below about -80%; inconclusive = no clear call, values can overlap the other calls
T cruzi growth-2 = blocks T. cruzi growth in NIH3T3 host cells | AID 651739 | inhibition, % at 8.35 µM | 72% of 5,600 active | shares compounds with T cruzi growth-1 | T. cruzi beta-gal in NIH3T3, GalScreen luminescence, 90 h;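 active = mean replicate inhibition above about 95% and at least 55% of replicates individually reaching it, limit read from the data; inconclusive = only one of the two criteria is met; inactive = neither criterion is met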
T cruzi growth-3 = blocks T. cruzi growth in NIH3T3 host cells; AID 651740; T. cruzi beta-gal in NIH3T3, GalScreen luminescence, 90 h; shares compounds with T cruzi growth-1; 21% of 5,600 active; inhibition, % at 2.09 µM;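 active = mean inhibition above about 95%, with at least 55% of replicates also reaching it, limit read from the data; inconclusive = meets just one of the two conditions; inactive = meets neither condition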;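 also: plate controls were neutral control median for no effect and positive control median for full effect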
3T3 cytotox = cytotoxicity in mouse NIH/3T3 fibroblasts; shares compounds with T cruzi growth-1; NIH/3T3 viability, CellTiter-Glo ATP luminescence, 90 h; cytotoxicity (signal decrease), % at 8.35 µM; 14% of 5,600 active; AID 651742;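 active = mean signal decrease across replicates above about 35% based on untreated-well scatter, with enough replicates individually passing, limit read from the data; inconclusive = no rule stated though some were filed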;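 also: 0% = median of neutral control wells and 100% = median of positive control wells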
NIH3T3 tox 2 = cytotoxicity in mouse NIH/3T3 fibroblasts; shares compounds with T cruzi growth-1; NIH/3T3 viability, CellTiter-Glo ATP luminescence, 90 h; inhibition, % at 24.9 µM; 56% of 5,600 active; AID 651744;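 active = mean loss of cell viability signal at or above a set limit, and enough replicates individually reaching it; inconclusive = meets only the mean limit or only the replicate share; inactive = meets neither condition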;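 also: 0% = median of neutral control wells and 100% = median of positive control wells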
* marks the source's active call; other numbers are inactive results; ? = inconclusive; / = not tested or not shown; ! = not active in a repeat.

SMILES	T cruzi growth-1	C diff HTS	Pf Dd2 inh	T cruzi growth-2	T cruzi growth-3	3T3 cytotox	NIH3T3 tox 2
CC(C)NC(=O)N1C[C@@H]2[C@H](c3ccccc31)[C@H](CO)N2C(=O)c1ccccc1F	29.1	1.9	5.6	/	/	/	/
Cc1noc(C)c1S(=O)(=O)Nc1cccc2c1O[C@@H](CN(C)S(=O)(=O)c1ccccc1)[C@@H](C)CN([C@@H](C)CO)C2=O	26.1	-2.3	-9.8	/	/	/	/
C[C@H](NC(=O)C[C@H]1CC[C@H](NC(=O)C2CC2)[C@H](CO)O1)c1ccccc1	/	3.2	-0.1	/	/	/	/
O=C(c1cccc(F)c1)N1CCCCN2[C@H](CO)[C@H](c3ccc(-c4cncnc4)cc3)[C@H]2C1	?	5.7	13.6	71.5	47.1	16.5	14.6
Cn1cnc(S(=O)(=O)N2CC[C@@H]3[C@H](CO)Nc4ccc(-c5ccccc5)cc4[C@@H]32)c1	101.1*	-19.8	-29.7	101.5*	48.1	10.3	-1.0
CCC(=O)N1CCC2(CC1)CN(S(C)(=O)=O)[C@H](CO)c1c2c2ccc(OC)cc2n1C	/	-2.0	25.7	/	/	/	/
O=C(C[C@H]1CC[C@@H]2[C@H](COC[C@H](O)CN2C(=O)Nc2ccc(C(F)(F)F)cc2)O1)NCC1CC1	-1.9	-22.6	-16.5	/	/	/	/
C[C@H](CO)N1C[C@H](C)[C@@H](CN(C)Cc2ccc(C(=O)Nc3ccccc3N)cc2)Oc2ccc(NC(=O)Cn3cnnn3)cc2CC1=O	50.9	-0.6	-1.0	/	/	/	/
C[C@H](CO)N1C[C@H](C)[C@H](CN(C)S(=O)(=O)c2ccc(F)cc2)OCCCC[C@H](C)Oc2ccc(NC(=O)Nc3ccc4c(c3)OCO4)cc2C1=O	105.6*	0.5	-39.1	109.4*	73.1	-2.8	19.0
C[C@H]1CN([C@@H](C)CO)C(=O)Cc2cc(NC(=O)C3CCCCC3)ccc2O[C@@H]1CN(C)Cc1ccc(Oc2ccccc2)cc1	94.8	21.5	-39.9	/	/	/	/
C[C@H](CO)N1C[C@H](C)[C@@H](CN(C)Cc2ccncc2)OCCCC[C@H](C)Oc2ccc(NC(=O)Nc3ccc(C(F)(F)F)cc3)cc2C1=O	101.5*	13.9	-25.0	103.5*	81.9	-29.1	41.9*
COc1cccc(C(=O)Nc2ccc3c(c2)C(=O)N(C)C[C@@H](OC)[C@H](C)CN(CCc2ccccc2)[C@H](C)CO3)c1	100.0*	/	?	103.8*	80.1	-16.0	-15.2
COc1cccc(-c2ccc([C@@H]3[C@H]4CN(C(=O)c5ccc(F)cc5)CCCCN4[C@H]3CO)cc2)c1	88.6	1.2	-33.8	/	/	/	/
CCCNC(=O)C[C@@H]1CC[C@@H]2[C@@H](COc3ccc(NC(=O)Cc4ccccc4)cc3C(=O)N2C)O1	-11.4	-2.1	17.4	/	/	/	/
C[C@H]1CN([C@@H](C)CO)C(=O)c2c(c3ccccc3n2C)-c2ccccc2CO[C@@H]1CN(C)S(=O)(=O)c1ccccc1C#N	89.0	3.0	-77.3	/	/	/	/
CC(C)NC(=O)N(C)C[C@@H]1OCCCC[C@@H](C)Oc2ccc(NS(=O)(=O)c3ccc(F)cc3)cc2C(=O)N([C@H](C)CO)C[C@H]1C	3.9	-4.8	/	/	/	/	/
Cc1ccc(S(=O)(=O)N(C)C[C@H]2OCCCC[C@@H](C)Oc3ccc(NC(=O)NC(C)C)cc3C(=O)N([C@@H](C)CO)C[C@H]2C)cc1	11.8	-12.5	-56.5	/	/	/	/
C[C@@H]1CCCCO[C@H](CN(C)Cc2ccc(Cl)c(Cl)c2)[C@@H](C)CN([C@H](C)CO)C(=O)c2cc(NC(=O)Nc3ccc4c(c3)OCO4)ccc2O1	102.9*	-2.2	8.0	107.1*	105.3*	24.6	13.0
COc1ccc(S(=O)(=O)Nc2ccc3c(c2)C(=O)N([C@@H](C)CO)C[C@@H](C)[C@H](CN(C)S(=O)(=O)c2ccc(F)cc2)OCCCC[C@H](C)O3)cc1	100.4*	7.0	-27.6	103.4*	38.8	30.1	4.8
COc1ccc2c3c([nH]c2c1)[C@@H](CO)N(C(C)=O)CC31CCN(C(=O)Nc2c(C)noc2C)CC1	/	2.2	5.6	/	/	/	/
Cc1ccc(-c2cnc3c(c2)C(=O)N([C@H](C)CO)C[C@H](C)[C@@H](CN(C)Cc2ccccc2F)O3)cc1	108.9*!	3.7	-22.2	107.7*	60.3	5.4	69.0*
C[C@@H]1CN([C@H](C)CO)C(=O)c2cc(NS(=O)(=O)c3ccc(F)cc3)ccc2O[C@@H](C)CCCCO[C@@H]1CN(C)S(=O)(=O)c1ccc(F)cc1	107.2*	4.2	-72.6	103.0*	71.5	-13.5	2.1
Cc1ccc(S(=O)(=O)Nc2ccc3c(c2)C(=O)N([C@H](C)CO)C[C@@H](C)[C@H](CN(C)Cc2ccccc2)OCCCC[C@@H](C)O3)cc1	93.3*	-3.7	-75.7	109.1*	65.6	2.9	85.8*
O=C(C[C@@H]1C[C@H]2c3cc(NC(=O)NC4CCCCC4)ccc3O[C@H]2[C@@H](CO)O1)NC1CCCCC1	/	-1.0	-16.3	/	/	/	/
O=C(C[C@H]1CC[C@H]2[C@@H](COC[C@@H](O)CN2C(=O)Nc2cc(Cl)cc(Cl)c2)O1)N1CCOCC1	0.4	-14.5	/	/	/	/	/
SMILES	T cruzi growth-1	C diff HTS	Pf Dd2 inh	T cruzi growth-2	T cruzi growth-3	3T3 cytotox	NIH3T3 tox 2
CCN(C[C@H]1[C@H](c2ccc(-c3cccnc3)cc2)[C@@H](CO)N1C(C)=O)C(C)=O	-14.7	-3.9	2.9	/	/	/	/
CCNC(=O)[C@H]1[C@H](CO)[C@H]2Cn3c(ccc(-c4ccc(F)cc4)c3=O)[C@@H]1N2C	21.4	0.1	-21.5	/	/	/	/
CC(C)(O)C#Cc1ccc([C@@H]2[C@H]3CN(C(=O)c4cccc(F)c4)CCCCN3[C@H]2CO)cc1	90.8	4.4	11.9	/	/	/	/
O=C(N[C@H]1CC[C@H](CCNS(=O)(=O)c2ccc(F)cc2)O[C@H]1CO)c1ccccn1	10.6	1.9	7.9	/	/	/	/
COc1ccccc1-c1ccc([C@@H]2[C@@H](C#N)N(C(=O)NC(C)C)[C@@H]2CO)cc1	99.3*	-2.0	-9.2	95.9*	36.7	5.7	38.2*
CN1[C@H](C(=O)NCc2ccccc2F)[C@@H](CO)[C@@H]2Cn3c(ccc(C4=CCCC4)c3=O)[C@@H]21	57.7	-2.3	/	/	/	/	/
O=C(NCc1ccccc1F)[C@@H]1[C@@H](CO)[C@@H]2Cn3c(cccc3=O)[C@@H]2N1CC1CC1	82.8	-0.7	2.4	/	/	/	/
C[C@H](CO)N1C[C@H](C)[C@H](CN(C)Cc2ccncc2)OCCCC[C@H](C)Oc2ccc(NC(=O)NC3CCCCC3)cc2C1=O	96.7*	-1.7	19.7	106.5*	31.2	1.1	12.6
Cc1ccc(S(=O)(=O)N(C)C[C@@H]2OCCCC[C@H](C)Oc3ccc(NC(=O)Nc4ccc(F)cc4)cc3C(=O)N([C@@H](C)CO)C[C@H]2C)cc1	106.4*	/	?	102.0*	52.8	-0.5	7.6
